Among the data in PubChem BioAssay (NCATS) are Potency values, retold here.

SMILES strings stand for the structures. Records with an inconclusive call do not appear. A call without a number means that no potency is given here. Calls of active or inactive are those of the source. Calls come from the whole dose curve; as a rule, active = well fitted inhibition curve with a large enough effect; inconclusive = small, poorly fitted or top-dose-only effect; inactive = no such curve, though single readings can be large or run the other way. Positions of bridges follow the written chain, without caps; N, C: chain ends. Non-standard residues stand in square brackets, D forms with d. Residues, ends and D or L forms follow the SMILES beside them. *: point of attachment. X1 = CCC(C)C(N)C1=NC(C(=O)*)CS1; dOrn = NCCC[C@@H](N)C(=O)O
Potency is the fitted concentration of half-maximal effect.

For the experiment, the target named is Retinaldehyde dehydrogenase 3 (Homo sapiens) (UniProt P47895). As to the kind of experiment: qHTS for Inhibitors of the Aldehyde Dehydrogenase Family (ALDH1A3) Primary screen (AID 2061315). Particulars: ALDH inhibition qHTS; series mostly up to 56 µM. A general note: In qHTS, concentration-response curves come from the screen itself.
Take `Cc1nnc(-c2sc(NC(=O)[C@H](C(C)C)n3c(=O)[nH]c4ccccc4c3=O)nc2C)o1`: the Potency result is “inactive”. As to `CN(C)C(=O)Nc1cc(-c2ccccc2)ccc1N(C)C`, the Potency is 28.2 µM (active). In the case of `CCC(C)C(N)C1=NC(C(=O)N[C@@H](CC(C)C)C(=O)N[C@H](CCC(=O)O)C(=O)N[C@H](C(=O)N[C@H]2CCCCNC(=O)[C@H](CC(N)=O)NC(=O)[C@@H](CC(=O)O)NC(=O)[C@H](Cc3cnc[nH]3)NC(=O)[C@@H](Cc3ccccc3)NC(=O)[C@H]([C@@H](C)CC)NC(=O)[C@@H](CCCN)NC2=O)[C@@H](C)CC)CS1` (stereo partly drawn) (X1-L[dE]IK[dOrn]I[dF]H[dD]N; lactam 4-C), the Potency result is “inactive”. On to `O=C(O)c1cnn(-c2nc3cc(OC(F)(F)F)c(Cl)cc3[nH]2)c1`, for which the Potency is 10 µM (active). With `CO/N=C(/C(=O)N[C@@H]1C(=O)N2C(C(=O)O)=C(Cn3ccc(=N)n3CCO)CS[C@H]12)c1csc(N)n1`, the Potency result is “inactive”. The entry for `C=CC(=O)Nc1cccc(Nc2nc(Nc3ccc(Oc4ccnc(C(=O)NC)c4)cc3)ncc2F)c1` is “inactive”. The entry for `CC(=O)Nc1sc2c(c1-c1nc3ccccc3s1)CNC2` is “inactive”; for `Oc1ccc(Nc2nc(-c3ccc(Cl)cc3)cs2)cc1` it is “inactive”. Next, `CC(=O)NC(C)c1cnc(-c2cnc(Oc3ccc(OC(C)C)cc3)s2)s1` (stereo not drawn): “inactive”. On to `Clc1ncoc1-c1c[nH]c2ccccc12`, for which the Potency result was “inactive”. Turning to `O=C(Nc1ccccc1)N1CCN(Cc2ccc3ccccc3n2)CC1`, the Potency entry is “inactive”. In the case of `N[C@@H](CCNCc1ccc(Cl)cc1)C(=O)N1CCCCC1`, the Potency result is “inactive”. The entry for `COc1ccc(-c2cc3onc(-c4ccncc4)c3c(=O)n2C)cc1` is “inactive”.
